In the supplement of paper PMC10849652:
Of roughly 7,900 targets only a part is listed; those with a hit were picked by preference. About 0.6% of all pairs of compound and target were hits.

Compound: C1=CC=C(C=C1)C2=NC(=C(N2)C3=CC=NC=C3)C4=CC(=C(C=C4)Cl)O
Experiment: log2 fold change, soluble protein after heating vs DMSO (PISA); higher = thermal stabilisation; K562 cells, 10 uM, 30 min; active = over 0.2 and 3.5 SD of the protein, either way, in both replicates (recomputed)
How it was run: (§1)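 K562 cells at 2×10^6 cells/mL were treated for 30 min with 10 μM compound, and aliquots were heated for 3 min over 48°C-58°C before pooling. Extraction used PBS with 0.5% NP-40 at 4°C, and soluble protein was the supernatant after 21,000xg for 90 min, measured by TMTpro 16plex LC-MS/MS with channel sums equalised. Thermal stability values, relative to control samples and from duplicates, are log2 fold changes.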

Sequence of UniProt Q12986 (Q12986 whole entry, looked up): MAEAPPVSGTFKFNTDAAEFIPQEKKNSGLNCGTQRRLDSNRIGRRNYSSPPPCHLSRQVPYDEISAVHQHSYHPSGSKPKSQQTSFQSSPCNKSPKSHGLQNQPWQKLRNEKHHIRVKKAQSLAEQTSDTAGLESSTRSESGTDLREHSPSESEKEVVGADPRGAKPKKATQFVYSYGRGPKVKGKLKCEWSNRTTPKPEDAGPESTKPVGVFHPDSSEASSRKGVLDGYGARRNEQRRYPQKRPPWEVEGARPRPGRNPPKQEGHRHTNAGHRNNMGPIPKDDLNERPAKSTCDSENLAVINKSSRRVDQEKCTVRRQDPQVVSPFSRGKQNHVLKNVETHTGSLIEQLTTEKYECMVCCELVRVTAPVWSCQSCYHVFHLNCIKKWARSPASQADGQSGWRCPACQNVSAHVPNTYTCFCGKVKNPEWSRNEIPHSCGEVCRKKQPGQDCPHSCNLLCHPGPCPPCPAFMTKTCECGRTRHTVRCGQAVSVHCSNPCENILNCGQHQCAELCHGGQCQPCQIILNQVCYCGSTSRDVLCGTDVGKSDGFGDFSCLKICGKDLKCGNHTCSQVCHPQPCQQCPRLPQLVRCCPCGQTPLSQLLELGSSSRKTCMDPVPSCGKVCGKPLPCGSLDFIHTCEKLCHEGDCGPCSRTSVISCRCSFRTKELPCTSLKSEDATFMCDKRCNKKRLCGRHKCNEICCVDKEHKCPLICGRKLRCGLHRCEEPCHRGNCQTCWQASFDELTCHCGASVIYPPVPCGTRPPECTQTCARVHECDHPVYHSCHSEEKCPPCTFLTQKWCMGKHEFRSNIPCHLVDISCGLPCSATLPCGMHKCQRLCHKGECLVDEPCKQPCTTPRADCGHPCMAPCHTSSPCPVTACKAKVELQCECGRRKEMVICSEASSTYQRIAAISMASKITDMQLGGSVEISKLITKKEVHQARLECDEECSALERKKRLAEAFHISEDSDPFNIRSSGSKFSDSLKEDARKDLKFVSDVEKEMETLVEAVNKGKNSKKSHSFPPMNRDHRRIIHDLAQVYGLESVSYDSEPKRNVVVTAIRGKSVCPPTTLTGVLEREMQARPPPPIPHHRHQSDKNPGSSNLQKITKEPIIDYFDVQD
Sequence of UniProt O75607 (O75607 whole entry, looked up): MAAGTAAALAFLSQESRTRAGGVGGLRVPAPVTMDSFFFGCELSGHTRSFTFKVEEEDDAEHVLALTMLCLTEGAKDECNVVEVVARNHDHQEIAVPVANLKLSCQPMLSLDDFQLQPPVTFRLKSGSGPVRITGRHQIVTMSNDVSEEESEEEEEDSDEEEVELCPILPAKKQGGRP
Sequence of UniProt P51956 (P51956 whole entry, looked up): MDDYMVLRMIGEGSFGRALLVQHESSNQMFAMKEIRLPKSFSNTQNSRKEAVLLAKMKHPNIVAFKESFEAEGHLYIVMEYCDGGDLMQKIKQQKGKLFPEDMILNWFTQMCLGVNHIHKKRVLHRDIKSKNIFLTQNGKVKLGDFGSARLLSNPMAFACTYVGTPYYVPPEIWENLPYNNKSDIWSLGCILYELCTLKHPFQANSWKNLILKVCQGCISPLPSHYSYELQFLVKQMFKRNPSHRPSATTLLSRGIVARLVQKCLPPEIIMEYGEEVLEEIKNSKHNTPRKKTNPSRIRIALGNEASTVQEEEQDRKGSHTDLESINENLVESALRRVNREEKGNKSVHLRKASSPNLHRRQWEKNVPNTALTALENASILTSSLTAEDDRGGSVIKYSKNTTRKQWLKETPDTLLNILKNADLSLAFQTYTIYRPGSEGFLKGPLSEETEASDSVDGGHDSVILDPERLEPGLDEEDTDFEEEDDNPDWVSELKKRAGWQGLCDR
Sequence of UniProt Q92621 (Q92621 whole entry, looked up): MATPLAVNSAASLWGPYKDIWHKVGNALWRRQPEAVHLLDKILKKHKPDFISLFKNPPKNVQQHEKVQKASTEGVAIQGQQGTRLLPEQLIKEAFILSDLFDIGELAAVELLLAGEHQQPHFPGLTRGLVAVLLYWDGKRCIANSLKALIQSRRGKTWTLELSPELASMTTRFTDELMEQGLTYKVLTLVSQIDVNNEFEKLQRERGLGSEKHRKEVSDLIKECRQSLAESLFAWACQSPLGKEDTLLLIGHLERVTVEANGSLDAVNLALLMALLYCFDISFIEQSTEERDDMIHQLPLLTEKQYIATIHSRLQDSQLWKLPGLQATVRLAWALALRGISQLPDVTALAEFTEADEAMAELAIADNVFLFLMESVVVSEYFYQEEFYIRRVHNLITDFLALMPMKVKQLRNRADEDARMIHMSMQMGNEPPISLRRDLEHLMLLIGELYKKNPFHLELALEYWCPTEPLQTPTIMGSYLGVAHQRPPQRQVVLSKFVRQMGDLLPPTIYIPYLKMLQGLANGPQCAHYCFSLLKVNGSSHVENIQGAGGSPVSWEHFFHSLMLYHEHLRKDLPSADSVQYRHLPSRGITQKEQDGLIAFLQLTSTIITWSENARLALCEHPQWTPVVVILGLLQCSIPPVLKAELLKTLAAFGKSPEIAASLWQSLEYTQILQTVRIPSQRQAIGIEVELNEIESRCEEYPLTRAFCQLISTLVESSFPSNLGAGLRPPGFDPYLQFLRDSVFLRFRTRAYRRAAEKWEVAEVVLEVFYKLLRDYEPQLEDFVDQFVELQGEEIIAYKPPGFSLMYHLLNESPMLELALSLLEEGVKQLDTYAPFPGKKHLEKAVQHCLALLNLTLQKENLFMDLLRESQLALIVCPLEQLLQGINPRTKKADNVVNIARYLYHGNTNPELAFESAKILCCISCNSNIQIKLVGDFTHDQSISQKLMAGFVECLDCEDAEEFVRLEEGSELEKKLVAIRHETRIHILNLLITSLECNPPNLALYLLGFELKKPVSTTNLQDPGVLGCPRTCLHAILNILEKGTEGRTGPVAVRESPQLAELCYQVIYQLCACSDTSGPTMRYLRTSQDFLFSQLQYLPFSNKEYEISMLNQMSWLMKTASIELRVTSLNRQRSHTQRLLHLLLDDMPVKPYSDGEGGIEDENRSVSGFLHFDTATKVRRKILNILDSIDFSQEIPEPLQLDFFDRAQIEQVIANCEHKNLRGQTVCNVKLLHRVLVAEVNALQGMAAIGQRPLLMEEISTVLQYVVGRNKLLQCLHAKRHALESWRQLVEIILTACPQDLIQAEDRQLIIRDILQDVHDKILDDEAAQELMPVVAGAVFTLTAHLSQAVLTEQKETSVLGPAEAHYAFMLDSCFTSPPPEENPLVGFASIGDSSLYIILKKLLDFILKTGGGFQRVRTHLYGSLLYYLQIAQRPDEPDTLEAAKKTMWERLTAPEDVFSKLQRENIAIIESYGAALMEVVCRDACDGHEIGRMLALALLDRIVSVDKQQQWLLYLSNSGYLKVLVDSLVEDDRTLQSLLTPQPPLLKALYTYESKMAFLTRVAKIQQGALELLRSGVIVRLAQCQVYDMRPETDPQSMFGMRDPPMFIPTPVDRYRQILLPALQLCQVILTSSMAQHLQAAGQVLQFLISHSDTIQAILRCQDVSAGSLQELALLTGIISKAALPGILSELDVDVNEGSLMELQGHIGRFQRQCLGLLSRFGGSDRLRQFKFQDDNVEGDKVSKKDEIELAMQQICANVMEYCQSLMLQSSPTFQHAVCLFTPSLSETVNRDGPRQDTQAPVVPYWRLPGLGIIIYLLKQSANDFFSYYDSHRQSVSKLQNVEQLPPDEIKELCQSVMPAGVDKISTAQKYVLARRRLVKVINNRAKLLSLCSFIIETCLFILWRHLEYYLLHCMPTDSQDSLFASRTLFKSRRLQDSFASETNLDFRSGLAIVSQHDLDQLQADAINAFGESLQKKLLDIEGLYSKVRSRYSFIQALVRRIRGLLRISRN
Sequence of UniProt O43847 (O43847 whole entry, looked up): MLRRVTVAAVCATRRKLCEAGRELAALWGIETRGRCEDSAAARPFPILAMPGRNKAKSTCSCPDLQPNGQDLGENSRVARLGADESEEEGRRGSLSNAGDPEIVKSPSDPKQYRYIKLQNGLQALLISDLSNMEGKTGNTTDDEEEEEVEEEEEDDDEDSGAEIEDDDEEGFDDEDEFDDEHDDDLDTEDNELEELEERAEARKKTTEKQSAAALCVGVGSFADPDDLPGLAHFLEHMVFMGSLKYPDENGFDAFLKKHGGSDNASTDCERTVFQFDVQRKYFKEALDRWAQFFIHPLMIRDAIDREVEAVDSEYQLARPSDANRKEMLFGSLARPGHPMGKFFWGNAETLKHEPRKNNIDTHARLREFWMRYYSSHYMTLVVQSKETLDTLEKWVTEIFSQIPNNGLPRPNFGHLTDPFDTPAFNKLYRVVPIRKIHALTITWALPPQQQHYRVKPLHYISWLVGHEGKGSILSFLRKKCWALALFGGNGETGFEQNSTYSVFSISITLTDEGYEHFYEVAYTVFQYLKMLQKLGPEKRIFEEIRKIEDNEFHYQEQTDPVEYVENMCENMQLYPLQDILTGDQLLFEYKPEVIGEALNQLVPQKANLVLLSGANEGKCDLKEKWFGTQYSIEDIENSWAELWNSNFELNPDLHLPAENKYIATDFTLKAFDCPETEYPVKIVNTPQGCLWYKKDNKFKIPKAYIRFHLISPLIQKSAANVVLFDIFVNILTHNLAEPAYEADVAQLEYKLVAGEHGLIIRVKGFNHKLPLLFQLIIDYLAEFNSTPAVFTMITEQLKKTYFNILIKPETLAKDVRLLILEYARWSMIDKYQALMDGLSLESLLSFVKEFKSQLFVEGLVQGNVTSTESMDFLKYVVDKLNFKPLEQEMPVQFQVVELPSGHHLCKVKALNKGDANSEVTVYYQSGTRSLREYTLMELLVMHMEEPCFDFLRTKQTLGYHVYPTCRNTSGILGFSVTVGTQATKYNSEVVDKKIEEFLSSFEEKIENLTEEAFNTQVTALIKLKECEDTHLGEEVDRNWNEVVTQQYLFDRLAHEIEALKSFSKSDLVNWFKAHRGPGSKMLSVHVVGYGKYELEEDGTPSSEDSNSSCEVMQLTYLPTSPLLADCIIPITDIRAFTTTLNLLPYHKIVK
Sequence of UniProt Q9Y605 (Q9Y605 whole entry, looked up): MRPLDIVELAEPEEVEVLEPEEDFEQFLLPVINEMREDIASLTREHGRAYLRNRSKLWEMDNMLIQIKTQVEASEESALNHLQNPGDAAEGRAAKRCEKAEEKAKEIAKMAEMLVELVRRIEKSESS

log2 fold change, inactive:
NPC1 (UniProt O15118) 0.011
NFX1 (UniProt Q12986) -0.039
NME7 (UniProt Q9Y5B8) 0.06
NOP53 (UniProt Q9NZM5) -0.147
OAT (UniProt P04181) -0.183
NDUFS4 (UniProt O43181) -0.104
OTUD6B (UniProt Q8N6M0) -0.001
NDUFB8 (UniProt O95169) -0.026
NISCH (UniProt Q9Y2I1) 0.044
OSBPL3 (UniProt Q9H4L5) 0.255
NFYB (UniProt P25208) -0.036
NA isoform 3 (UniProt Q4G0T1) 0.014
NUMB (UniProt P49757) -0.004
NFATC3 (UniProt Q12968) -0.019
OXSR1 (UniProt O95747) 0.039
MTHFD1 (UniProt P11586) 0.05
OTULIN (UniProt Q96BN8) -0.027
NEK3 (UniProt P51956) 0.039
MRPS15 (UniProt P82914) 0.021
NMRAL1 (UniProt Q9HBL8) 0.029
MON2 isoform 5 (UniProt Q7Z3U7) 0.015
NPM3 (UniProt O75607) -0.025
ORC5 (UniProt O43913) 0.031
MON1B (UniProt Q7L1V2) 0.066
NRDC isoform 2 (UniProt O43847) 0.027
NDUFA12 (UniProt Q9UI09) 0.061
NCKAP1 isoform 2 (UniProt Q9Y2A7) 0.024
MTHFS (UniProt P49914) 0.026
NUP205 (UniProt Q92621) 0.016
MT-ATP6 (UniProt P00846) -0.048
MLX (UniProt Q9UH92) -0.041
MRFAP1 (UniProt Q9Y605) -0.045
NSMCE2 (UniProt Q96MF7) 0.04

Compound: C1=CC=C2C(=C1)C3=NNC4=CC=CC(=C43)C2=O
Experiment: as above
How it was run: as §1

log2 fold change, inactive:
NPC1 (UniProt O15118) -0.027
NFX1 (UniProt Q12986) -0.107
NME7 (UniProt Q9Y5B8) 0.006
NOP53 (UniProt Q9NZM5) -0.121
OAT (UniProt P04181) -0.001
NDUFS4 (UniProt O43181) -0.081
OTUD6B (UniProt Q8N6M0) 0.051
NDUFB8 (UniProt O95169) 0.07
NISCH (UniProt Q9Y2I1) -0.144
OSBPL3 (UniProt Q9H4L5) 0.16
NFYB (UniProt P25208) -0.045
NA isoform 3 (UniProt Q4G0T1) 0.047
NUMB (UniProt P49757) -0.009
NFATC3 (UniProt Q12968) -0.101
NAGPA (UniProt Q9UK23) -0.025
OXSR1 (UniProt O95747) 0.054
MTHFD1 (UniProt P11586) 0.01
OTULIN (UniProt Q96BN8) 0.039
NEK3 (UniProt P51956) -0.05
MRPS15 (UniProt P82914) 0.106
NMRAL1 (UniProt Q9HBL8) 0.273
MON2 isoform 5 (UniProt Q7Z3U7) 0.007
NPM3 (UniProt O75607) -0.022
ORC5 (UniProt O43913) 0.01
MLST8 (UniProt Q9BVC4) -0.111
MON1B (UniProt Q7L1V2) -0.004
NRDC isoform 2 (UniProt O43847) 0.057
NDUFA12 (UniProt Q9UI09) -0.007
MORC2 (UniProt Q9Y6X9) 0.421
NDUFB1 (UniProt O75438) 0.079
NCKAP1 isoform 2 (UniProt Q9Y2A7) -0.003
MTHFS (UniProt P49914) 0.083
NUP205 (UniProt Q92621) -0.146
MT-ATP6 (UniProt P00846) -0.017
NELFCD (UniProt Q8IXH7) 0.06
MLX (UniProt Q9UH92) -0.076
MRFAP1 (UniProt Q9Y605) 0.141
NSMCE2 (UniProt Q96MF7) -0.058
NNMT (UniProt P40261) 0.028
